# Measurements reported in the supplement of paper PMC4466140.
# Assays:
# Experiment in all cases: SPOT peptide array binding signal intensity (averaged, normalized) (arbitrary units (background-subtracted, floor 0; scale differs between SH3 domains)); higher = stronger binding of the SH3 domain to the peptide
# [1] = molecular target: AgAbp1
# How it was run: (§1)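 To measure binding, SH3 domains from four yeast species were fused to GST, expressed in E. coli BL21(DE3) and purified on glutathione Sepharose. Each domain was incubated at 10 μg/ml overnight at 4°C on cellulose membranes with synthetic 15-mer peptides whose cysteines were replaced by serines. Anti-GST antibody, an HRP anti-mouse secondary and luminol were used for detection, and images were quantified with Genespotter. Reported binding signal is normalized, background-subtracted spot intensity averaged over replicates, in arbitrary units that differ between domains.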
# [2] = molecular target: AgBbc1
# How it was run: as §1
# [3] = molecular target: AgBem1-D1
# How it was run: as §1
# [4] = molecular target: AgBzz1-D1
# How it was run: as §1
# [5] = molecular target: AgBzz1-D2
# How it was run: as §1
# [6] = molecular target: AgCyk3
# How it was run: as §1
# [7] = molecular target: AgFus1
# How it was run: as §1
# [8] = molecular target: AgHof1
# How it was run: as §1
# [9] = molecular target: AgHse1
# How it was run: as §1
# [10] = molecular target: AgLsb1
# How it was run: as §1
# [11] = molecular target: AgLsb4
# How it was run: as §1
# [12] = molecular target: AgMyo5
# How it was run: as §1
# [13] = molecular target: AgNbp2
# How it was run: as §1
# [14] = molecular target: AgRvs167
# How it was run: as §1
# [15] = molecular target: AgSho1
# How it was run: as §1
# [16] = molecular target: AgSla1-D1-D2
# How it was run: as §1
# [17] = molecular target: AgSla1-D3
# How it was run: as §1
# [18] = molecular target: CaAbp1-D1
# How it was run: as §1
# [19] = molecular target: CaAbp1-D2
# How it was run: as §1
# [20] = molecular target: CaBbc1
# How it was run: as §1
# [21] = molecular target: CaBem1-D1
# How it was run: as §1
# [22] = molecular target: CaBzz1-D1
# How it was run: as §1
# [23] = molecular target: CaBzz1-D2
# How it was run: as §1
# [24] = molecular target: CaCyk3
# How it was run: as §1
# [25] = molecular target: CaFus1
# How it was run: as §1
# [26] = molecular target: CaHof1
# How it was run: as §1
# [27] = molecular target: CaHse1
# How it was run: as §1
# [28] = molecular target: CaLsb1
# How it was run: as §1
# [29] = molecular target: CaLsb4
# How it was run: as §1
# [30] = molecular target: CaMyo5
# How it was run: as §1
# [31] = molecular target: CaNbp2
# How it was run: as §1
# [32] = molecular target: CaRvs167
# How it was run: as §1
# [33] = molecular target: CaRvs167-3
# How it was run: as §1
# [34] = molecular target: CaSho1
# How it was run: as §1
# [35] = molecular target: CaSla1-D1-D2
# How it was run: as §1
# [36] = molecular target: CaSla1-D3
# How it was run: as §1
# [37] = molecular target: ScAbp1
# How it was run: as §1
# [38] = molecular target: ScBbc1
# How it was run: as §1
# [39] = molecular target: ScBem1-D1
# How it was run: as §1
# [40] = molecular target: ScBzz1-D1
# How it was run: as §1
# [41] = molecular target: ScBzz1-D2
# How it was run: as §1
# [42] = molecular target: ScCyk3
# How it was run: as §1
# [43] = molecular target: ScFus1
# How it was run: as §1
# [44] = molecular target: ScHof1
# How it was run: as §1
# [45] = molecular target: ScHse1
# How it was run: as §1
# [46] = molecular target: ScLsb1
# How it was run: as §1
# [47] = molecular target: ScLsb2
# How it was run: as §1
# [48] = molecular target: ScLsb3
# How it was run: as §1
# [49] = molecular target: ScLsb4
# How it was run: as §1
# [50] = molecular target: ScMyo3
# How it was run: as §1
# [51] = molecular target: ScMyo5
# How it was run: as §1
# [52] = molecular target: ScNbp2
# How it was run: as §1
# [53] = molecular target: ScPex13
# How it was run: as §1
# [54] = molecular target: ScRvs167
# How it was run: as §1
# [55] = molecular target: ScSho1
# How it was run: as §1
# [56] = molecular target: ScSla1-D1-D2
# How it was run: as §1
# [57] = molecular target: ScSla1-D3
# How it was run: as §1
# [58] = molecular target: SpAbp1-D1
# How it was run: as §1
# [59] = molecular target: SpBbc1
# How it was run: as §1
# [60] = molecular target: SpBzz1-D1
# How it was run: as §1
# [61] = molecular target: SpBzz1-D2
# How it was run: as §1
# [62] = molecular target: SpCyk3
# How it was run: as §1
# [63] = molecular target: SpHof1
# How it was run: as §1
# [64] = molecular target: SpHof1-2
# How it was run: as §1
# [65] = molecular target: SpHof1-3
# How it was run: as §1
# [66] = molecular target: SpHse1
# How it was run: as §1
# [67] = molecular target: SpLsb1
# How it was run: as §1
# [68] = molecular target: SpLsb4
# How it was run: as §1
# [69] = molecular target: SpMyo1
# How it was run: as §1
# [70] = molecular target: SpNbp2
# How it was run: as §1
# [71] = molecular target: SpPex13
# How it was run: as §1
# [72] = molecular target: SpRvs167
# How it was run: as §1
# [73] = molecular target: SpSla1-D1-D2
# How it was run: as §1
# [74] = molecular target: SpSla1-D3
# How it was run: as §1
binder,measurement,setting,value
LKHGWKPLRPIKLIS,SPOT peptide array binding signal intensity,[1],1400
same,SPOT peptide array binding signal intensity,[2],72.8
same,SPOT peptide array binding signal intensity,[3],12
same,SPOT peptide array binding signal intensity,[4],31
same,SPOT peptide array binding signal intensity,[5],≤ 0
same,SPOT peptide array binding signal intensity,[6],≤ 0
same,SPOT peptide array binding signal intensity,[7],141
same,SPOT peptide array binding signal intensity,[8],21.5
same,SPOT peptide array binding signal intensity,[9],252
same,SPOT peptide array binding signal intensity,[10],≤ 0
same,SPOT peptide array binding signal intensity,[11],≤ 0
same,SPOT peptide array binding signal intensity,[12],≤ 0
same,SPOT peptide array binding signal intensity,[13],41
same,SPOT peptide array binding signal intensity,[14],5.33
same,SPOT peptide array binding signal intensity,[15],32
same,SPOT peptide array binding signal intensity,[16],206
same,SPOT peptide array binding signal intensity,[17],3.5
same,SPOT peptide array binding signal intensity,[18],398
same,SPOT peptide array binding signal intensity,[19],1860
same,SPOT peptide array binding signal intensity,[20],364
same,SPOT peptide array binding signal intensity,[21],23
same,SPOT peptide array binding signal intensity,[22],≤ 0
same,SPOT peptide array binding signal intensity,[23],46.5
same,SPOT peptide array binding signal intensity,[24],7
same,SPOT peptide array binding signal intensity,[25],850
same,SPOT peptide array binding signal intensity,[26],≤ 0
same,SPOT peptide array binding signal intensity,[27],193
same,SPOT peptide array binding signal intensity,[28],≤ 0
same,SPOT peptide array binding signal intensity,[29],176
same,SPOT peptide array binding signal intensity,[30],≤ 0
same,SPOT peptide array binding signal intensity,[31],252
same,SPOT peptide array binding signal intensity,[32],14.8
same,SPOT peptide array binding signal intensity,[33],24.8
same,SPOT peptide array binding signal intensity,[34],201
same,SPOT peptide array binding signal intensity,[35],27.5
same,SPOT peptide array binding signal intensity,[36],10
same,SPOT peptide array binding signal intensity,[37],296
same,SPOT peptide array binding signal intensity,[38],9.75
same,SPOT peptide array binding signal intensity,[39],9
same,SPOT peptide array binding signal intensity,[40],6.5
same,SPOT peptide array binding signal intensity,[41],20
same,SPOT peptide array binding signal intensity,[42],10
same,SPOT peptide array binding signal intensity,[43],50
same,SPOT peptide array binding signal intensity,[44],≤ 0
same,SPOT peptide array binding signal intensity,[45],478
same,SPOT peptide array binding signal intensity,[46],16.5
same,SPOT peptide array binding signal intensity,[47],≤ 0
same,SPOT peptide array binding signal intensity,[48],527
same,SPOT peptide array binding signal intensity,[49],4
same,SPOT peptide array binding signal intensity,[50],≤ 0
same,SPOT peptide array binding signal intensity,[51],≤ 0
same,SPOT peptide array binding signal intensity,[52],550
same,SPOT peptide array binding signal intensity,[53],37.5
same,SPOT peptide array binding signal intensity,[54],≤ 0
same,SPOT peptide array binding signal intensity,[55],1040
same,SPOT peptide array binding signal intensity,[56],50
same,SPOT peptide array binding signal intensity,[57],6.5
same,SPOT peptide array binding signal intensity,[58],166
same,SPOT peptide array binding signal intensity,[59],0.75
same,SPOT peptide array binding signal intensity,[60],362
same,SPOT peptide array binding signal intensity,[61],0.5
same,SPOT peptide array binding signal intensity,[62],≤ 0
same,SPOT peptide array binding signal intensity,[63],93
same,SPOT peptide array binding signal intensity,[64],18.8
same,SPOT peptide array binding signal intensity,[65],445
same,SPOT peptide array binding signal intensity,[66],294
same,SPOT peptide array binding signal intensity,[67],≤ 0
same,SPOT peptide array binding signal intensity,[68],161
same,SPOT peptide array binding signal intensity,[69],≤ 0
same,SPOT peptide array binding signal intensity,[70],246
same,SPOT peptide array binding signal intensity,[71],8
same,SPOT peptide array binding signal intensity,[72],7.5
same,SPOT peptide array binding signal intensity,[73],≤ 0
same,SPOT peptide array binding signal intensity,[74],≤ 0
